This is a sample that favours compounds with a hit; in the whole collection about 10% have one here.
3T3 cytotox: Cytotoxic Profiling in NIH 3T3 Cell Line of Diverse Libraries Using Quantitative High-Throughput Screening. 94,000 tested, 4.3% active. NIH 3T3 viability, CellTiter-Glo ATP luminescence, 48-72 h. Potency, µM (top dose mostly 96.7 µM), without a hit: at the top dose activity change, negative = cytotoxicity, most hits filed as inhibitors; note: nearly all actives have a fitted effect of over 55% in size
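Mouse fibroblast NIH 3T3 cells, 400 per well, received compound via pintool and were incubated for 48 or 72 hr prior to CellTiter-Glo ATP luminescence measurement.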
hNpr1 antagonist: Natriuretic polypeptide receptor (hNpr1) antagonism - Primary qHTS; Atrial natriuretic peptide receptor 1 (Homo sapiens), P16066; HEK293 hNpr1 GloSensor cGMP, ANP-stimulated luminescence; Potency, µM (highest dose often 46.3 µM), inactives show at the top dose activity change, negative = inhibition, actives largely listed as inhibitors; 76,000 tested, 1.6% active; AID 1347048, 2019; calls by dose curve; note: nearly all actives have a fitted effect of over 60% in size
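HEK293 cells stably expressing human Npr1 and cGMP GloSensor pGS-40F, loaded 2 h with 2% GloSensor reagent, given compound 30 min at room temperature. Luminescence read before and 20 min after 0.1 nM hNppA.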
GPT2 inh: Primary qHTS assay for inhibitors of Glutamate pyruvate transaminase 2 (GPT2); Recombinant GPT2, coupled pyruvate oxidase/HRP Amplex Red fluorescence; Potency, µM (doses to about 57.7 µM), for inactives: at the highest dose activity change, negative = inhibition, usual class: inhibitors; 100,000 tested, 0.25% active; AID 1671188, 2021; note: nearly all actives have a fitted effect of over 60% in size
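Fluorescence of coupled pyruvate oxidase/HRP/Amplex Red system (50uM Amplex, 30 min, dark) reports pyruvate formed by GPT2. Enzyme reaction: 10ng/uL GPT2, 2mM L-alanine, 250uM a-KG, 30 min room temperature, pH 7.5; 50uM AOA control.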
Luciferase inh: Firefly luciferase inhibition profiling of diverse chemical library using quantitative high-throughput screening. Luciferin 4-monooxygenase (Photinus pyralis), P08659. purified P. pyralis luciferase, luminescence, biochemical. Potency, µM (top dose mostly 115 µM), usual class: inhibitors. 76,000 tested, 2.5% active; note: nearly all actives have a fitted effect of over 65% in size
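Inhibitors were tested against purified firefly luciferase in a biochemical, low-substrate format (both substrates at 10uM) and luminescence measured with a CCD imager.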
HEK cytotox: Cytotoxic Profiling in HEK 293 Cell Line of Diverse Libraries Using Quantitative High-Throughput Screening. Potency, µM (top dose mostly 115 µM), for the others: at the top dose activity change, negative = cytotoxicity, hits mostly inhibitors. HEK 293 viability, ATP luminescence (CellTiter-Glo), 48-72 h. 94,000 tested, 6.6% active. AID 1345083, 2018; note: nearly all actives have a fitted effect of over 60% in size
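250 HEK 293 cells/well; compound by pintool; incubated 48 or 72 hr at 37 degree Celsius; CellTiter-Glo added, 10 min RT, luminescence imaged.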
* = called active by the depositor; i = inactive; ? = inconclusive; · = not tested or not shown; [ ] = another dose, or the depositor's remark. Unless noted, calls come from the whole dose curve; as a rule, active = well fitted curve in the direction sought with a large enough effect; inconclusive = small, poorly fitted or top-dose-only effect, or another doubt; inactive = no such curve, though single readings can be large; an effect the other way counts as inactive or inconclusive. % is set by controls: 0 for no effect and ±100 for the full control effect; potency is the fitted concentration of half-maximal effect.

SMILES	3T3 cytotox	hNpr1 antagonist	GPT2 inh	Luciferase inh	HEK cytotox
CC1CCN(c2ccc(-c3cccc(N)c3)nn2)CC1	32µM*	0.63µM*	1%	0.1µM*	32µM*
COc1ccccc1CN1CCC(CN(CC(C)C)C(=O)C2CCCN2)CC1 (stereo unspecified)	?	8%	-25%	i	?
Cc1ccc(C(=O)Nc2cc(C3CC3)nn2C)cc1	-20%[138 µM]	·	-2%[88.5 µM]	·	-1%[172 µM]
COc1ccc(NC(=O)N2Cc3[nH]cnc3C[C@H]2c2nc(-c3ccc4ccccc4c3)no2)cc1	?	-5%	i	i	?
O=C(Nc1ccccc1Cl)C1CCCN1Cc1ccc(-c2cncnc2)cc1 (stereo unspecified)	?	·	i	·	?
COc1ccnc(N2C[C@@H]3OCC(=O)N(CC4CC4)[C@@H]3C2)n1	-19%[138 µM]	1%[70.6 µM]	i	i	-11%[172 µM]
O=C(NCc1ccccc1)C1CCN(C(=O)c2ncn3c2COC(c2ccc(Cl)cc2)C3)CC1 (stereo unspecified)	i	4%	i	?	11%
N#Cc1ccccc1CN1CCNc2nc(COc3cccc(N4CCOCC4)c3)n(Cc3ccccc3)c2C1=O	?	-9%	i	i	?
Cc1c(-c2cn(C)c(=O)n3cc(COc4ccc(Cl)cc4)nc23)cnn1C	?	-5%[70.6 µM]	?	?	?
Cn1cc(-c2cccc(CCOc3cnc4c(ccn4CC(=O)O)c3)c2)cn1	?	3%[70.6 µM]	-1%[88.5 µM]	71µM*	-1%[172 µM]
CCOc1ccc(NC(=O)N2[C@@H]3CC[C@H]2CC(NC(=O)c2ccc(F)cc2)C3)cc1 (stereo partly specified)	?	·	-4%	·	?
Cc1nc(C)c(C(=O)N2CC(Oc3cccc(-c4nc(-c5ccccc5)no4)c3)C2)s1	?	-24%	2%	?	40µM*
COc1ccc(-c2ccc3onc(C)c3n2)cc1OC	40µM*	-2%[70.6 µM]	-1%[88.5 µM]	i	?
COc1ccc2[nH]c(CN3CCC(CCC(=O)NCc4ccc(F)cc4)CC3)c(C)c2c1	?	0%	4%	i	28µM*
Cc1ccc(C)c(NC(=O)C2CCN(C(=O)c3ncn4c3COC(c3ccc(F)cc3)C4)CC2)c1 (stereo unspecified)	-19%	-17%	-5%	28µM*	-14%
CN(Cc1ccccc1C(F)(F)F)C(=O)Nc1ccccc1	?	0%[70.6 µM]	1%[88.5 µM]	?	?
Cc1ccc([S+](=O)([O-])NC2CCN(C(=O)c3ccc(-c4ncccc4C#N)cc3)CC2)cc1	?	·	-11%	·	?
COc1ccccc1-c1[nH]nc2ncc(-c3cccnc3OC)nc12	10µM*	-1%[70.6 µM]	-19%[88.5 µM]	i	10µM*
O=C([C@@H]1C[C@H](Oc2cccnc2)CN1S(=O)(=O)Cc1ccccc1)N1CCOCC1	-21%	-1%	i	i	1%
CC(C)NC(=O)c1ccccc1OCC1CCCN(Cc2ccc(F)cc2)C1 (stereo unspecified)	?	4%	-6%	i	40µM*
COc1ccc2[nH]c3c(c2c1)CCNC31CCN(C(=O)C2CC=CC2)CC1	-20%	4%	-10%	i	45µM*
Cc1ccc(NC(=O)c2ccc3c(c2)N(C)C2CCCCN2C3=O)cc1C (stereo unspecified)	?	-3%	-10%	40µM*	?
COc1cccc(CNc2ccc(S(=O)(=O)Nc3nc4ccccc4s3)cc2)c1O	·	·	3%	·	·
O=C1Nc2ccccc2CC12CCN2Cc1ccccc1C(F)(F)F (stereo unspecified)	?	-8%[70.6 µM]	-3%[88.5 µM]	i	79µM*
Cc1cc2cc(-c3c(C)noc3C)nc(-c3ccc(CO)cc3)c2o1	28µM*	-2%[70.6 µM]	?	i	?

Screening results (PubChem)
